# Bioassay records as filed in PubChem.
# HPGD inh: HPGD (human) dehydrogenase inhibition; P15428; purified HPGD, NADH fluorescence kinetic, PGE2 substrate; Potency, µM, without a hit: at the highest dose activity change, negative = inhibition, most hits filed as inhibitors; 150,000 tested, 4.3% active; AID 894; active means well fitted inhibition curve with a large enough effect, not every such curve was filed as active; inconclusive means small, poorly fitted or top-dose-only effect, or another doubt; inactive means no such curve, though single readings can be large or run the other way; further: potency means the concentration at half of the fitted maximal effect; on the % scale 0 is the no-effect control and ±100 the full control effect
#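 NADH formation kinetics: reaction with 30 uM PGE2 and 1 mM NAD+ (final), 20 nM enzyme, Tris-HCl pH 8 with Tween 20, after 15 min compound preincubation at room temperature. Fluorescence change, last versus first of five reads.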
# CBFb-RUNX1 inh: CBF-beta/RUNX1 interaction disruption. Q01196+Q13951. AlphaScreen CBFb-His/RUNX1-biotin binding, biochemical. Potency, µM (highest dose often 59.8 µM), for the others: at the highest dose activity, negative = inhibition, most hits filed as inhibitors. 230,000 tested, under 10 active. AID 1477; further: % of control where 0% means no effect
#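 Compounds were screened at multiple concentrations against a preformed CBF-beta(His)/RUNX1(biotin) complex (30 nM of each) for 15 min at room temperature, followed by 90 min with nickel and streptavidin beads and AlphaScreen reading.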
# ALDH1A1 block: ALDH1A1 (human) enzyme inhibition | Purified ALDH1A1, NADH fluorescence, propionaldehyde substrate | P00352 | Potency, µM (titrated, usually from 75.3 µM), for the others: top-dose activity, negative = inhibition, hits mostly inhibitors | AID 1030 | 220,000 tested, 7.3% active; active means well fitted inhibition curve with a large enough effect, not every such curve was filed as active; inconclusive means small, poorly fitted or top-dose-only effect, or another doubt; inactive means no such curve, though single readings can be large or run the other way;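 further: potency means the concentration at half of the fitted maximal effect; plate controls were no enzyme wells and a reference inhibitor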
# Target sequence (P00352 whole entry, looked up): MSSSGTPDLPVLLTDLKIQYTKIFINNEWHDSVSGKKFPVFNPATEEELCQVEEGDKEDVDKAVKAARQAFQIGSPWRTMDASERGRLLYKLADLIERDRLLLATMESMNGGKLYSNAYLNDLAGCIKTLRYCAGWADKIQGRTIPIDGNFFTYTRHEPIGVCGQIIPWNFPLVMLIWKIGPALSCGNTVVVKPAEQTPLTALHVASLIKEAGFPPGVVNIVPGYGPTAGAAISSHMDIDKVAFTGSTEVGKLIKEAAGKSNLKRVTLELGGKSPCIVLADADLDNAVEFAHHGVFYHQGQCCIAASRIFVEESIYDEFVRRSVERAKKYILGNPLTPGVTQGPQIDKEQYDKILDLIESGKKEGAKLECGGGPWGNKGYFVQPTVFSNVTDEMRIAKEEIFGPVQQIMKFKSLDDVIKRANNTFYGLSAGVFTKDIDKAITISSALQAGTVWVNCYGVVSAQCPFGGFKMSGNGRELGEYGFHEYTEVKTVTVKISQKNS
# HTT aggregate: reduces HttQ103-GFP aggregates in PC12 cells. PC12 HttQ103-GFP aggregates, Acumen cytometry, 40 h. Potency, µM (highest dose often 46.1 µM), for inactives: at the highest dose activity change, negative = inhibition, hits mostly inhibitors. 220,000 tested, 1.1% active. AID 1688; further: potency means the concentration at half of the fitted maximal effect; on the % scale 0 is the no-effect control and ±100 the full control effect; nearly all actives have a fitted effect of over 60% in size
#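 Using laser scanning cytometry, GFP-positive aggregates were counted after lysis of PC12 cells induced with 100 nM tebufenozide to express HTT exon 1 Q103–GFP. Compounds were tested in titration.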
# PNC assembly inh: perinucleolar compartment assembly inhibition. PC3M PTB-GFP, PNC prevalence imaging, 16 h; active compounds read low. 140,000 tested, 3.1% active. activity change (PNC), negative = inhibition, % at 10 µM;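 active means readout at or below -70, meaning at least 70% loss of cells showing the perinucleolar compartment, a nuclear body marking cancer cells; inconclusive means readout between -30 and a set limit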;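 further: plate controls were DMSO wells for no effect and camptothecin positive control wells for full effect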
#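 Read-out is percentage of cells bearing a perinucleolar compartment, from automated 20x imaging of fixed, Hoechst-stained PC3M PTB-GFP cells. Cells were seeded 4 h, then exposed 16 h to compound (23 nl of library stock) in duplicate plates.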
# HTT ATP protect: cytoprotection in Huntington HTT-Q103 PC12 cell model; PC12 HTT-Q103 induced, cytoprotection, ATP luminescence, 40 h; Potency, µM (doses to about 56.4 µM), for inactives: cytoprotection (ATP increase), usual class: activators; 230,000 tested, 0.14% active; further: potency means the concentration at half of the fitted maximal effect; % of control where 0% means no effect; nearly all actives have a fitted effect of over 45% in size
#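 Cells were plated at 1500 per well in phenol red-free DMEM with 5% equine and 5% calf serum. Tebufenozide (100 nM final) and compounds were added, then ATPlite reagent, and luminescence was read.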
# * hit, by the source's call; u = inconclusive; x = no result given; [ ] = dose if it differs, or a comment. Shown are actives, neighbours in structure and some others; about 11% of the full set was active somewhere. Unless noted, the call rests on the fitted dose curve; in most records, active means well fitted curve in the direction sought with a large enough effect; inconclusive means small, poorly fitted or top-dose-only effect, or another doubt; inactive means no such curve, though single readings can be large; an effect the other way counts as inactive or inconclusive.
SMILES,HPGD inh,CBFb-RUNX1 inh,ALDH1A1 block,HTT aggregate,PNC assembly inh,HTT ATP protect
O=C(O)c1cnc(-c2ccccc2)nc1-c1ccccc1,x,-9%,6%,-1%,x,-2%
CCSc1nnc(NC(=O)c2cc(OC)c(OC)c(OC)c2)s1,x,2%,-2%,-6%,x,-26%
COc1ccccc1NC(=O)c1cc2ccccc2o/c1=N\O,22µM*,0%,u,-2%,3,-5%
Cc1cnc(NC(=O)CSc2nc3ccccc3c(=O)[nH]2)s1,16µM*,-3%,-5%,13%,-12,-4%[10 µM]
CC1=C(CC/C(C)=N/NC(N)=S)C(C)(C)CCC1,-19%,15%,28µM*,-3%,u,u
CC1(C)Cc2c(c(N3CCCC3)[nH]c(=S)c2C#N)CO1,-17%,0%,u,20%,20,18%
C/C(=C\CO)CCO,-5%,5%,1%,x,x,u
CCOC(=O)C1CCN(Cc2ccc(OC)cc2OC)CC1,-6%,4%,u,-2%,172,-10%[10 µM]
COC(=O)C1CC1C(NC(=O)[C@H]1CCCCN1)c1ccccc1 (some centres undefined),0%,6%,-10%,x,x,9%
CCOC(=O)c1c(C)nc2sccn12,-8%,1%,-4%,-2%,59,8%
O=c1[nH]c(=O)n([C@@H]2C[C@H](O)[C@H](CO)O2)cc1I,-8%,u,10%[20.9 µM],5%[20.6 µM],x,u
CC(C)(C)[C@@]1(O)CCN2C[C@@H]3c4ccccc4CCc4cccc(c43)[C@@H]2C1,x,x,x,x,x,0%[1.9 µM]
O=C(CNS(=O)(=O)c1ccccc1)NCC(=O)OCc1ccc(C(=O)c2ccccc2)cc1,20µM*,11%,-22%,16%,30,11%[10 µM]
O=C(O)c1cccc(NCc2ccncc2)c1,-26%,-1%,u,8%[9.22 µM],-81*,22%
